Measured values from the supplement of paper PMC10849652.
The full data set covers some 8,800 targets. This sample favours those with a hit. About 0.5% of all pairs of compound and target were hits.

Assays:
Assay in all cases: log2 fold change, soluble protein after heating vs DMSO (PISA); higher = thermal stabilisation; K562 lysate, 10 uM; active = over 0.2 and 3.5 SD of the protein, either way, in both replicates (recomputed)
erlotinib = compound: C#Cc1cccc(Nc2ncnc3cc(OCCOC)c(OCCOC)cc23)c1 [erlotinib]
Summary of the method: (§1)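 To prepare the extract, K562 pellets were dounce-homogenised in PBS pH 7.4 with 1 mM MgCl2, giving crude material at 1 mg/mL protein. This was treated with 10 μM compound for 30 min, then heated in aliquots for 3 min over 48°C-58°C before pooling and addition of NP-40 to 0.5% at 4°C. Centrifugation at 21,000xg for 90 min left soluble protein in the supernatant, which TMTpro 16plex LC-MS/MS quantified with equalised channel sums. Results are log-two fold changes in thermal stability compared with solvent controls, from duplicates.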

[1] = compound: C/C(=N\NC(=O)C1=CC(=CC=C1)S(=O)(=O)N2CCOCC2)/C3=C(C=CC(=C3)Cl)O
Summary of the method: as §1

[2] = compound: C1=CC(=CC=C1C2=NC3=C(N2)C=C(C=C3)C(=O)N)OC4=CC=C(C=C4)Cl
Summary of the method: as §1

[3] = compound: C1=CC2=C(C=CC(=C2)/C=C\3/C(=O)NC(=NCC4=CC=CS4)S3)N=C1
Summary of the method: as §1

[4] = compound: C1=CC2=NC=CN=C2C=C1/C=C/3\C(=O)NC(=O)S3
Summary of the method: as §1

[5] = compound: C1=CC=C(C=C1)C2=NC(=C(N2)C3=CC=NC=C3)C4=CC(=C(C=C4)Cl)O
Summary of the method: as §1

[6] = compound: C1=CC=C2C(=C1)C3=NNC4=CC=CC(=C43)C2=O
Summary of the method: as §1

[7] = compound: C1CCN(C1)C(=O)NC2=CC=CC(=C2)NC3=NC=C(C(=N3)NCCC4=CN=CN4)Br
Summary of the method: as §1

[8] = compound: C1CN(CCC1(CC2=CC=C(C=C2)Cl)N)C3=NC=NC4=C3C=CN4
Summary of the method: as §1

IRAK-1-4 Inhibitor I = compound: C1COCCN1CCN2C3=CC=CC=C3N=C2NC(=O)C4=CC(=CC=C4)[N+](=O)[O-] [IRAK-1-4 Inhibitor I]
Summary of the method: as §1

ibrutinib = compound: C=CC(=O)N1CCC[C@@H](n2nc(-c3ccc(Oc4ccccc4)cc3)c3c(N)ncnc32)C1 [ibrutinib]
Summary of the method: as §1

[9] = compound: CC(=O)c1cnc2ccc(-c3cc(Cl)c(O)c(Cl)c3)nc2c1N[C@H]1CC[C@H](CN(C)C)CC1
Summary of the method: as §1

ralimetinib = compound: CC(C)(C)Cn1c(N)nc2ccc(-c3[nH]c(C(C)(C)C)nc3-c3ccc(F)cc3)nc21 [ralimetinib]
Summary of the method: as §1

[10] = compound: CC(C)(O)CC(=O)NCCn1ccc2ncnc(Nc3ccc(Oc4cccc(C(F)(F)F)c4)c(Cl)c3)c21
Summary of the method: as §1

[11] = compound: CC(C)C1=C2N=C(C=C(N2N=C1)NCC3=CC=CC=C3)NCCCCCCN
Summary of the method: as §1

[12] = compound: CC1=C(C(CC(=O)N1)C2=CC=C(C=C2)C(F)(F)F)C(=O)NC3=C(C=C4C(=C3)C=NN4)F
Summary of the method: as §1

[13] = compound: CC1=C(C2=C(C=C1)C(=O)C3=CC=CC=C3N2CCCN)C
Summary of the method: as §1

[14] = compound: CC1=C(C=C(C=C1)NC(=O)C2=CC(=CC=C2)C(C)(C)C#N)NC3=CC4=C(C=C3)N=CN(C4=O)C
Summary of the method: as §1

[15] = compound: CC1=C(C=C(C=C1)NC(=O)C2=CC(=CC=C2)N(C)C)NC(=O)C3=CC=C(C=C3)O
Summary of the method: as §1

[16] = compound: CC1=CC=C(C=C1)SC2=C3C=C(SC3=CN=C2)C(=O)N
Summary of the method: as §1

Measured: log2 fold change

RFC2 (UniProt P35250)
Chain of UniProt P35250 (P35250 whole entry, looked up): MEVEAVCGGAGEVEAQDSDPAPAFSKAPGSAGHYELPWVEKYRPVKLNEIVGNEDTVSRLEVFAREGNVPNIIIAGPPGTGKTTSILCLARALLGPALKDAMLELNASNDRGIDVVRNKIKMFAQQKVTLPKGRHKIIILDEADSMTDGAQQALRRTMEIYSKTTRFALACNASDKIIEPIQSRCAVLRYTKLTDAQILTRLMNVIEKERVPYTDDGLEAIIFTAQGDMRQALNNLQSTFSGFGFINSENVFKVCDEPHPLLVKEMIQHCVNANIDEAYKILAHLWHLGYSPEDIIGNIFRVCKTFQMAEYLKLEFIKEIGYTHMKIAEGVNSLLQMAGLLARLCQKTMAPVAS
inactive: erlotinib -0.004 | [1] 0.017 | [2] -0.059 | [3] -0.017 | [4] 0.018 | [5] 0.004 | [6] -0.013 | [7] -0.011 | [8] -0.031 | IRAK-1-4 Inhibitor I -0.013 | ibrutinib 0.009 | [9] 0.018 | ralimetinib 0.036 | [10] 0.044 | [11] -0.002 | [12] -0.001 | [13] 0.011 | [14] 0.008 | [15] 0.048 | [16] -0.001

RPS9 (UniProt P46781)
inactive: erlotinib -0.034 | [1] 0.022 | [2] -0.03 | [3] -0.054 | [4] -0.016 | [5] -0.011 | [6] 0.011 | [7] 0.025 | [8] -0.018 | IRAK-1-4 Inhibitor I -0.017 | ibrutinib -0.02 | [9] 0.015 | ralimetinib 0.016 | [10] 0.026 | [11] -0.007 | [12] -0.038 | [13] -0.095 | [14] -0.048 | [15] 0.006 | [16] 0.043

SAR1B (UniProt Q9Y6B6)
Chain of UniProt Q9Y6B6 (Q9Y6B6 whole entry, looked up): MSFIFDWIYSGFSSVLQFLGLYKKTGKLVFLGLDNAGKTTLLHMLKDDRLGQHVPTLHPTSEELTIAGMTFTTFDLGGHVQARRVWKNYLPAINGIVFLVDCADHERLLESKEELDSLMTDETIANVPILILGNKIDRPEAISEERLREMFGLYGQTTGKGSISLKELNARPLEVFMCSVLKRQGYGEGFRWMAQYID
inactive: erlotinib -0.143 | [1] 0.011 | [2] 0.042 | [3] -0.046 | [4] -0.065 | [5] -0.045 | [6] 0.029 | [7] -0.126 | [8] 0.025 | IRAK-1-4 Inhibitor I 0.041 | ibrutinib 0.02 | [9] -0.094 | ralimetinib 0.045 | [10] -0.032 | [11] 0.093 | [12] 0.154 | [13] -0.018 | [14] 0.026 | [15] -0.065 | [16] 0.077

RAB3IL1 (UniProt Q8TBN0)
inactive: erlotinib -0.026 | [1] 0.005 | [2] -0.021 | [3] 0.024 | [4] -0.05 | [5] 0.053 | [6] -0.038 | [7] -0.013 | [8] -0.003 | IRAK-1-4 Inhibitor I 0.011 | ibrutinib 0.03 | [9] -0.035 | ralimetinib 0.021 | [10] -0.022 | [11] 0.004 | [12] 0.116 | [13] -0.006 | [14] 0.02 | [15] -0.024 | [16] 0.003

SERPINI1 (UniProt Q99574)
Chain of UniProt Q99574 (Q99574 whole entry, looked up): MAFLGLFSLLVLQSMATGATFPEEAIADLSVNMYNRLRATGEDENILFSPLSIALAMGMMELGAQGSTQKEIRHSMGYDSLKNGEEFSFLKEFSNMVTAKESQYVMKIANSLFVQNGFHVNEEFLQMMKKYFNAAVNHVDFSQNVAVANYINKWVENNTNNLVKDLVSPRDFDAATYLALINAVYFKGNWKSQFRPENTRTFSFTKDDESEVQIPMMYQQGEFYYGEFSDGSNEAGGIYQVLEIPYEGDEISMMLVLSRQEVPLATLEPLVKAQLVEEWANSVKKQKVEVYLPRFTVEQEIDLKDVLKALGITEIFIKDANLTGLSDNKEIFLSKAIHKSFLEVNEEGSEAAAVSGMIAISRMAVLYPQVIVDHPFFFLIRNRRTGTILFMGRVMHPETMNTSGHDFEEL
inactive: erlotinib -0.003 | [1] -0.021 | [2] -0.037 | [3] 0.027 | [4] 0.054 | [5] -0.007 | [6] -0.117 | [7] 0.029 | [8] 0.038 | IRAK-1-4 Inhibitor I 0.031 | ibrutinib 0.063 | [9] 0.075 | ralimetinib 0.001 | [10] 0.024 | [11] 0.005 | [12] 0.056 | [13] 0.004 | [14] -0.024 | [15] -0.028 | [16] -0.054

SERINC3 (UniProt Q13530)
Chain of UniProt Q13530 (Q13530 whole entry, looked up): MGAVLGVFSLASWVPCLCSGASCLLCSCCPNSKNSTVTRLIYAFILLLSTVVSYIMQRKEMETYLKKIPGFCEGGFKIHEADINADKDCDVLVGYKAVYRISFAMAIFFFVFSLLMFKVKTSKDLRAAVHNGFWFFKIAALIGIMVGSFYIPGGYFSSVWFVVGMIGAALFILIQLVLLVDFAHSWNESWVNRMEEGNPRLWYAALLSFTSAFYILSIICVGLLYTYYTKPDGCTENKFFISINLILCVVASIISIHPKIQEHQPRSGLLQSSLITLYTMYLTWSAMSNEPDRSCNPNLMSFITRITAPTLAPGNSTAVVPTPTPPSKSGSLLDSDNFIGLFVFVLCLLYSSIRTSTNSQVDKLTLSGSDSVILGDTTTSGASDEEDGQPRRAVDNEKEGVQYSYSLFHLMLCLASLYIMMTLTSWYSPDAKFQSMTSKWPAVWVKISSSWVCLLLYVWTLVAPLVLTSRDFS
inactive: erlotinib 0.068 | [1] 0.145 | [2] 0.065 | [3] 0.073 | [4] 0.021 | [5] -0.02 | [6] -0.101 | [7] -0.03 | [8] 0.024 | IRAK-1-4 Inhibitor I 0.018 | ibrutinib 0.06 | [9] -0.082 | ralimetinib 0.01 | [10] -0.003 | [11] -0.016 | [12] -0.012 | [13] -0.055 | [14] 0.049 | [15] -0.042 | [16] -0.011

RNF213, A0A0A0MTC1
inactive: erlotinib 0.041 | [1] 0.004 | [2] 0 | [3] 0.042 | [4] 0.015 | [5] 0.021 | [6] -0.045 | [7] -0.005 | [8] 0.047 | IRAK-1-4 Inhibitor I 0.025 | ibrutinib 0.015 | [9] 0.006 | ralimetinib -0.001 | [10] -0.014 | [11] 0.007 | [12] 0.014 | [13] 0.008 | [14] 0.014 | [15] 0.042 | [16] 0.022

RPLP0P6 (UniProt Q8NHW5)
inactive: erlotinib -0.003 | [1] -0.069 | [2] -0.034 | [3] 0.026 | [4] -0.05 | [5] 0.009 | [6] 0.03 | [7] 0.024 | [8] 0.004 | IRAK-1-4 Inhibitor I 0.008 | ibrutinib 0.064 | [9] -0.005 | ralimetinib -0.01 | [10] -0.02 | [11] -0.009 | [12] -0.052 | [13] -0.028 | [14] 0.015 | [15] 0.01 | [16] -0.017

RAB6D (UniProt Q53S08)
Chain of UniProt Q53S08 (Q53S08 whole entry, looked up): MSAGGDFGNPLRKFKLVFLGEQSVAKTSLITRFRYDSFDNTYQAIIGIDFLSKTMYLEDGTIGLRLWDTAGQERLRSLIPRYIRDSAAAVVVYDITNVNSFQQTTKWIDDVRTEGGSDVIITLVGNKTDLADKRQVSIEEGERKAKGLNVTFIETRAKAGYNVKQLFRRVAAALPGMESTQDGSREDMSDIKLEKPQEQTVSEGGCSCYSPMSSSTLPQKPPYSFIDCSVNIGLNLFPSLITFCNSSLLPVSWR
inactive: erlotinib 0.027 | [1] -0.071 | [2] 0.054 | [3] -0.025 | [4] -0.048 | [5] -0.019 | [6] 0.044 | [7] -0.038 | [8] 0.157 | IRAK-1-4 Inhibitor I 0.003 | ibrutinib 0 | [9] 0.013 | ralimetinib -0.011 | [10] -0.087 | [11] 0.014 | [12] -0.113 | [13] -0.057 | [14] 0.009 | [15] 0.009 | [16] -0.026

RAD50 isoform 2 (UniProt Q92878)
Chain of UniProt Q92878 (Q92878 whole entry, looked up): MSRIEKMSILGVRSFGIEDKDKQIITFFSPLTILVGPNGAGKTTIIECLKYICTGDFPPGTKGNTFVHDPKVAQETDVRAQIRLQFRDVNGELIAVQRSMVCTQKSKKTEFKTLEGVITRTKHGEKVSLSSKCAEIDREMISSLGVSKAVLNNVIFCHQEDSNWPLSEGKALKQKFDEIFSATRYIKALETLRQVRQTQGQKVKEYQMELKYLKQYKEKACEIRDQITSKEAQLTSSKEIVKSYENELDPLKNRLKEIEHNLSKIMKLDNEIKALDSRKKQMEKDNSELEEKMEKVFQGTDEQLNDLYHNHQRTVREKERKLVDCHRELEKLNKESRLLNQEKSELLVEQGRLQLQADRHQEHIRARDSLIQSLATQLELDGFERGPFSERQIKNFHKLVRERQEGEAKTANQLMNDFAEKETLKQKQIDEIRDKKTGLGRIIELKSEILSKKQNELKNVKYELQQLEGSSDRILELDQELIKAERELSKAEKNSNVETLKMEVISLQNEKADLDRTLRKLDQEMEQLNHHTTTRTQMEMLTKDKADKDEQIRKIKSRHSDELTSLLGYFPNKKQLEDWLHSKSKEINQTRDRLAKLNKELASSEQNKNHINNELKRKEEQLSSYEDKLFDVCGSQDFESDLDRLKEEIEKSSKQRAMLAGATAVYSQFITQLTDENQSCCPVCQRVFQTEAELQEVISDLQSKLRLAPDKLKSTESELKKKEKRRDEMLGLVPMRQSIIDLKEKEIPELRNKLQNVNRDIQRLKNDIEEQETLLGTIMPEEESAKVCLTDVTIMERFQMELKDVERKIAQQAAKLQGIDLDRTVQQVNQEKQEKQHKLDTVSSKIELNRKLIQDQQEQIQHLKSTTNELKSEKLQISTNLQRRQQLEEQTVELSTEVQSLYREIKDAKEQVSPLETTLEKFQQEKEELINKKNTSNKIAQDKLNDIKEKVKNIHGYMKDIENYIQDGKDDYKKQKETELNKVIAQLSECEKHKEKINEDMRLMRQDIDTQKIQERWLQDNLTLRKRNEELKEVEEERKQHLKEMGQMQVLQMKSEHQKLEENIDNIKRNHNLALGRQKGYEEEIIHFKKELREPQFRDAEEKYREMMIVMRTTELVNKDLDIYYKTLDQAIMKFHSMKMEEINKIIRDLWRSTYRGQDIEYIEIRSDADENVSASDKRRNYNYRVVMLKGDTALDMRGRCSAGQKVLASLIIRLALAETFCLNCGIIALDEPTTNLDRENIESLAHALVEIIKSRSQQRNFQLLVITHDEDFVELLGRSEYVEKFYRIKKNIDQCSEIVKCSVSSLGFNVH
inactive: erlotinib -0.009 | [1] -0.007 | [2] 0.019 | [3] 0.006 | [4] -0.014 | [5] -0.023 | [6] -0.039 | [7] 0.005 | [8] -0.01 | IRAK-1-4 Inhibitor I -0.054 | ibrutinib 0.002 | [9] -0.01 | ralimetinib 0.01 | [10] 0.018 | [11] 0 | [12] -0.001 | [13] 0.03 | [14] 0 | [15] 0.017 | [16] -0.006

SCO1 (UniProt O75880)
inactive: erlotinib 0.008 | [1] -0.06 | [2] 0.036 | [3] -0.014 | [4] 0.011 | [5] 0.012 | [6] -0.045 | [7] 0.033 | [8] 0.068 | IRAK-1-4 Inhibitor I 0.006 | ibrutinib 0.029 | [9] 0.006 | ralimetinib -0.006 | [10] -0.072 | [11] -0.11 | [12] 0.044 | [13] -0.011 | [14] 0.021 | [15] -0.065 | [16] -0.023

SCML2 (UniProt Q9UQR0)
Chain of UniProt Q9UQR0 (Q9UQR0 whole entry, looked up): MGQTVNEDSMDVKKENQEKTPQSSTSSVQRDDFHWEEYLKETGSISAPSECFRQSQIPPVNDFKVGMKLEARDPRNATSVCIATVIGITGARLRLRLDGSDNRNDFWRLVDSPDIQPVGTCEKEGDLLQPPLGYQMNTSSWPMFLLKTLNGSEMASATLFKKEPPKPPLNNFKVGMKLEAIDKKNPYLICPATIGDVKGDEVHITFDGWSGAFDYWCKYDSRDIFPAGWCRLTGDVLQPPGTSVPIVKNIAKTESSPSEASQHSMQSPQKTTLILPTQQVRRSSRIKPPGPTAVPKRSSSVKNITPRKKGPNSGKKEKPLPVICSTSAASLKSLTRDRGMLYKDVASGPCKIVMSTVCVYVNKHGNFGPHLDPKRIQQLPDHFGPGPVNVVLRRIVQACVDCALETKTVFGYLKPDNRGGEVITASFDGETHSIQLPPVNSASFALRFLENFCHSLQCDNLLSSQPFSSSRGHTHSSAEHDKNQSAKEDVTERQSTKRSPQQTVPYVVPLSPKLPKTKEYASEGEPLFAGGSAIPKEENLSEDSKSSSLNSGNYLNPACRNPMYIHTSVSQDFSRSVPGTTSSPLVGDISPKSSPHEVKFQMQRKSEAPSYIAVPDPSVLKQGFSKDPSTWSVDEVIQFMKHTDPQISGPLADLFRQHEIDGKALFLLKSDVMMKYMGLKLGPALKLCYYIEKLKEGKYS
inactive: erlotinib 0.021 | [1] 0.038 | [2] 0.019 | [3] 0.068 | [4] -0.046 | [5] 0 | [6] -0.028 | [7] -0.003 | [8] 0.043 | IRAK-1-4 Inhibitor I -0.01 | ibrutinib -0.011 | [9] 0.028 | ralimetinib 0.004 | [10] 0.034 | [11] -0.011 | [12] 0.011 | [13] -0.012 | [14] -0.015 | [15] -0.006 | [16] 0.109

RCOR3 isoform 3 (UniProt Q9P2K3)
inactive: erlotinib -0.033 | [1] 0.025 | [2] 0.022 | [3] 0.009 | [4] -0.006 | [5] -0.017 | [6] -0.012 | [7] -0.02 | [8] -0.015 | IRAK-1-4 Inhibitor I -0.015 | ibrutinib -0.009 | [9] -0.03 | ralimetinib 0.014 | [10] -0.004 | [11] 0.011 | [12] 0 | [13] 0.002 | [14] -0.038 | [15] 0.002 | [16] -0.011

RBBP7 (UniProt Q16576)
inactive: erlotinib -0.038 | [1] -0.032 | [2] -0.021 | [3] -0.005 | [4] 0.007 | [5] -0.014 | [6] -0.008 | [7] 0.045 | [8] -0.022 | IRAK-1-4 Inhibitor I -0.082 | ibrutinib 0.062 | [9] 0.018 | ralimetinib 0.018 | [10] 0 | [11] -0.042 | [12] -0.003 | [13] 0.014 | [14] -0.114 | [15] 0.002 | [16] -0.03

RINT1 (UniProt Q6NUQ1)
Chain of UniProt Q6NUQ1 (Q6NUQ1 whole entry, looked up): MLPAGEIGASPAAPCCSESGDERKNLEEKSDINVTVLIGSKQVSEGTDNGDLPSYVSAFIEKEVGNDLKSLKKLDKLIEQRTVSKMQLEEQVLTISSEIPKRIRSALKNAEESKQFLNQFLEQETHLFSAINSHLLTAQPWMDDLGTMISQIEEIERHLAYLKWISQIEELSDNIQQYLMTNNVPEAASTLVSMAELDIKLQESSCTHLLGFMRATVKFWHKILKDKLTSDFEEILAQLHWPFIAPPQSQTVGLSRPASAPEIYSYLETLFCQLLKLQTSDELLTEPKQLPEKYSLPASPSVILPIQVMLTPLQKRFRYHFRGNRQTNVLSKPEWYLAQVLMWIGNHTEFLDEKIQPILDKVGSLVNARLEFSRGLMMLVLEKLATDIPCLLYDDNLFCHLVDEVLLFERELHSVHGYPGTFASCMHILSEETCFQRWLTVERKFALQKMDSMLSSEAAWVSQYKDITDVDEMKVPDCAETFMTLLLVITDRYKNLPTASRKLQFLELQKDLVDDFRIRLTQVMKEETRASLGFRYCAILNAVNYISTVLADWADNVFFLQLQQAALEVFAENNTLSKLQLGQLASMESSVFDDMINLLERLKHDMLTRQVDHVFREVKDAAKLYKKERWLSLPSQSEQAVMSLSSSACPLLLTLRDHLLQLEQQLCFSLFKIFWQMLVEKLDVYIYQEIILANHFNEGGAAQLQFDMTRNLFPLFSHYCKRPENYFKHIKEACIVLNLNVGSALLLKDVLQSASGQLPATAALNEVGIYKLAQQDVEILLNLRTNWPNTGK
inactive: erlotinib 0.056 | [1] 0.029 | [2] -0.01 | [3] 0.012 | [4] 0.03 | [5] -0.042 | [6] -0.048 | [7] -0.029 | [8] 0.067 | IRAK-1-4 Inhibitor I 0.074 | ibrutinib 0.011 | [9] 0.07 | ralimetinib 0.05 | [10] -0.094 | [11] 0.016 | [12] -0.066 | [13] -0.064 | [14] -0.02 | [15] 0.012 | [16] 0.016

RNASEH2B (UniProt Q5TBB1)
Chain of UniProt Q5TBB1 (Q5TBB1 whole entry, looked up): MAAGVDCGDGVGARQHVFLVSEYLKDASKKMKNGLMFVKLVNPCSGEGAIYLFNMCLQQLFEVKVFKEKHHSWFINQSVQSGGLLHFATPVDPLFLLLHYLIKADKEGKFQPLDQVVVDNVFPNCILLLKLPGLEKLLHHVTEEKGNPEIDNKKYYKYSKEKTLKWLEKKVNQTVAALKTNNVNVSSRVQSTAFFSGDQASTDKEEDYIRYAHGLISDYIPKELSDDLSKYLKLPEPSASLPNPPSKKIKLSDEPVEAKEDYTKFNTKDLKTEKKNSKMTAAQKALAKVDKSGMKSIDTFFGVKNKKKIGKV
inactive: erlotinib -0.01 | [1] 0.006 | [2] -0.024 | [3] 0.019 | [4] -0.011 | [5] 0.009 | [6] 0.024 | [7] -0.01 | [8] -0.041 | IRAK-1-4 Inhibitor I -0.003 | ibrutinib -0.001 | [9] -0.032 | ralimetinib 0.026 | [10] 0 | [11] 0.031 | [12] -0.025 | [13] 0.024 | [14] 0.005 | [15] 0.025 | [16] 0.009
